# Test results as given in PubChem BioAssay (NCATS).
# Values without a mark were called inactive. The rule behind the calls is not given here.
# Test system: HIV-1 nucleocapsid protein NCp7 (binding to TG oligonucleotide)
# Test: HIV Nucleocapsid (AID 346);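 note: potency is for inhibitors that block NC binding and lower polarization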
# Settings: HIV-1 NC / fluorescein-TGTGTGTG probe, fluorescence polarization
# Outline: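 Reagents dispensed (10 nM TG4xF, 100 nM HIV-1 NC), plates spun, compounds pin-transferred, then incubated 1 hr at room temperature before FP imaging. Buffer: Hepes pH 7.5, 250mM NaCl, 1uM ZnCl2, 100 uM TCEP, 5 mM 2-mercaptoethanol.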
# Potency is the fitted concentration of half-maximal effect.
row,SMILES,Potency [µM]
1,COCCn1c(=O)c(C)nc2cnc(Oc3ccc(OC)cc3)nc21,> 20
2,COc1ccc(-n2c(=O)cnc3cnc(N4CCNCC4)nc32)cc1,> 20
3,O=C(c1csnn1)N1CCC2(CC1)CCN(c1ccncc1)CC2,> 20
4,COC(=O)N1CCC[C@@]2(CCN(c3ccccc3)C2)C1,> 20
5,N#Cc1ccccc1-c1ccc2ncnc(NCc3cccnc3)c2c1,> 20
6,c1cncc(CNc2nc(-c3ccc4c(c3)OCO4)nc3ccccc23)c1,> 20
7,COc1ccccc1CN1CCC2(CC1)CCN(C(=O)c1csnn1)CC2,> 20
8,COc1ccccc1-c1nc(N2CCN(C)CC2)c2ccccc2n1,> 20
9,CC(C)NC(=O)N1CC[C@@]2(CCCN(C(=O)c3cccc(F)c3)C2)C1,> 20
10,COCC(=O)N1CCC2(CCCN(Cc3ccc(C#N)cc3)C2)CC1,> 20
11,Cc1cccc(CNc2ncncc2-c2cccc(NS(C)(=O)=O)c2)c1,> 20
12,COc1ccc2[nH]cc(CCNc3ccnc(-c4ccc(N(C)C)cc4)n3)c2c1,> 20
13,CC(=O)N1CCC[C@@]2(CCN(c3ccncc3)C2)C1,> 20
14,CN1CC[C@@]2(CCCN(C(=O)c3cccc(F)c3)C2)C1,> 20
15,COc1ncc2nc(-c3cc(F)cc(F)c3)c(=O)n(CCc3ccccc3)c2n1,> 20
16,O=C(c1cc(C(F)(F)F)cc(C(F)(F)F)c1)N1CCC2(CCCN(Cc3ccncc3)C2)CC1,> 20
17,CN(C)c1ccc(-c2ccc3ncnc(N(C)C)c3c2)cc1,> 20
18,COC(=O)N1CCC2(CC1)CN(C(=O)Nc1ccccc1)C2,> 20
19,N#Cc1cccc(-c2nc3cnc(N4CCOCC4)nc3n(C3CC3)c2=O)c1,> 20
20,CN1CCN(c2cc(-c3ccoc3)ncn2)CC1,> 20

row,SMILES,Potency [µM]
1,CC(C)CN1CC[C@@]2(CCCN(C(=O)c3csnn3)C2)C1,> 20
2,COc1cccc(Nc2ncc3nc(-c4cccs4)c(=O)n(CCC#N)c3n2)c1,> 20
3,COc1cccc(Cn2c(=O)cnc3cnc(N4CCN(C)CC4)nc32)c1,> 20
4,COc1ccc(Oc2ncc3nc(C)c(=O)n(-c4ccccc4)c3n2)cc1,> 20
5,COC(=O)N1CCC2(CC1)CCN(c1ccccn1)CC2,> 20
6,CN1CCN(c2ncc3nc(-c4cccs4)c(=O)n(CCc4ccccc4)c3n2)CC1,> 20
7,Cc1noc(C)c1C(=O)N1CCC[C@@]2(CCN(C(=O)Nc3cccc(F)c3)C2)C1,> 20
8,Cc1noc(C)c1C(=O)N1CCC2(CCN(Cc3cc(C(F)(F)F)cc(C(F)(F)F)c3)CC2)CC1,> 4
9,O=C(Oc1ccccc1)N1CCC2(CC1)CN(c1ncccn1)C2,> 20
10,N#Cc1cccc(-c2nc3cnc(N4CCNCC4)nc3n(C3CC3)c2=O)c1,> 20
11,COC(=O)N1CCC2(CC1)CCN(c1ccccc1)CC2,> 20
12,FC(F)(F)c1ccccc1-c1nccc(-n2ccnc2)n1,> 20
13,CN(C)C(=O)c1ccc(-c2ccc3ncnc(N4CCOCC4)c3c2)cc1,> 20
14,CN(C)C(=O)c1ccc(-c2nc(Nc3ccc(F)cc3)c3ccccc3n2)cc1,> 20
15,CC(C)CN1CCCC2(CCN(C(=O)c3cc(C(F)(F)F)cc(C(F)(F)F)c3)CC2)C1,> 20
16,CN1CCN(c2ncc3nc(-c4cccs4)c(=O)n(CCC#N)c3n2)CC1,15.3
17,O=C(Nc1cccc(F)c1)N1CC[C@@]2(CCCN(C(=O)c3csnn3)C2)C1,> 20
18,COc1ccccc1CNc1ncncc1-c1cccnc1,> 20
19,COc1ccc(-c2nc3cnc(N4CCOCC4)nc3n(Cc3cccc(OC)c3)c2=O)cc1,> 20
20,Cn1cc(-c2nc3cnc(Oc4cccc(Cl)c4)nc3n(CCC#N)c2=O)c2ccccc21,> 20
